# Test results reported in PubChem BioAssay (Tox21).
# Calls of active or inactive are those of the source. Entries that show only a call come without a potency. Unless noted, calls come from the whole dose curve; as a rule, active = well fitted curve in the direction sought with a large enough effect in the repeat runs; inconclusive = weak or mixed curves; inactive = no such curve, though single readings can be large; an effect the other way counts as inactive or inconclusive.
# How the values were obtained:
# [1] = qHTS assay for small molecules that induce genotoxicity in human embryonic kidney cells expressing luciferase-tagged ATAD5 (AID 651632); note: nearly all actives have a fitted effect of over 15% in size; note: potency is the fitted concentration of half-maximal effect
# Summary of the method: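 Increased luciferase signal from ATAD5-tagged reporter cells indicates DNA-damage-driven ATAD5 induction. HEK293T cells are treated for 16 hr at 37C before detection with Amplite.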
# [2] = qHTS assay for small molecule agonists of the p53 signaling pathway - cell viability (AID 651633; calls by dose curve; note: nearly all actives have a fitted effect of over 30% in size; note: potency is the fitted concentration of half-maximal effect)
# Summary of the method: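 Viability counter-read: CellTiter-Glo luminescence (30 min, room temperature) in the same p53RE-bla plates. These plates had been exposed to compounds for 16 h at 37 C.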
# [3] = qHTS assay for small molecules that induce genotoxicity in human embryonic kidney cells expressing luciferase-tagged ATAD5 - cell viability (AID 651634; calls by dose curve; note: nearly all actives have a fitted effect of over 25% in size; note: potency is the fitted concentration of half-maximal effect)
# Summary of the method: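 Cytotoxicity counterscreen in HEK293T cells bearing an ATAD5-luciferase reporter: live-cell protease activity measured by CellTiter-Fluor fluorescence after 15.5 hr compound exposure.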
# [4] = qHTS assay for small molecule disruptors of the mitochondrial membrane potential - cell viability (AID 720634; calls by dose curve; note: nearly all actives have a fitted effect of over 20% in size; note: potency is the fitted concentration of half-maximal effect)
# Summary of the method: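 After overnight attachment at 37 C, HepG2 cells received compound or DMSO vehicle for 1 hr. Viability is then taken from ATP-driven luminescence following a 30 min room-temperature CellTiter-Glo step.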
# [5] = qHTS assay for small molecule disruptors of the mitochondrial membrane potential (AID 720635); note: potency is the fitted concentration of half-maximal effect
# Summary of the method: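 Mitochondrial membrane potential tracked with Mito-MPS dye, red aggregates (ex 540/em 590 nm) against green monomers (ex 490/em 535 nm). Compound treatment 1 hr at 37C, dye 30 min in HepG2.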
# [6] = qHTS assay to test for compound auto fluorescence at 535 nm (green) in HepG2 cells (AID 720675)
# [7] = qHTS assay to test for compound auto fluorescence at 460 nm (blue) in HEK293 cells (AID 720678)
# Summary of the method: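 Triamterene serves as the blue fluorophore standard. Compound signal at 405/460 nm is read in HEK293 wells (2,000 cells, 10% dialyzed FBS) after overnight treatment at 37C.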
# [8] = qHTS assay to test for compound auto fluorescence at 590 nm (red) in HEK293 cells (AID 720679)
# Summary of the method: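 We plated HEK293 cells in 10% dialyzed FBS medium, let them adhere for 4-5 hr, then added 23 nL compound. Overnight at 37C and 5% CO2 preceded fluorescence measurement at 540/590nm.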
# [9] = qHTS assay to test for compound auto fluorescence at 535 nm (green) in HEK293 cells (AID 720680)
# [10] = qHTS assay to test for compound auto fluorescence at 460 nm (blue) in HEK293 cell free culture (AID 720681)
# Summary of the method: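 Blue fluorescence (Ex 405/Em 460 nm, triamterene-equivalent) was read immediately after pin transfer of compound or DMSO into medium (DMEM, 10% FBS) without cells.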
# [11] = qHTS assay to test for compound auto fluorescence at 535 nm (green) in HEK293 cell free culture (AID 720682)
# Summary of the method: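 Cell-free medium (DMEM, 10% FBS) receives compound or DMSO by pintool. Plate read directly at Ex 485/Em 535 nm. Signal converted to fluorescein equivalency.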
# [12] = qHTS assay to test for compound auto fluorescence at 590 nm (red) in HEK293 cell free culture (AID 720683)
# Summary of the method: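 Red-channel autofluorescence of compounds in culture medium (DMEM, 10% FBS), no cells, measured at 540/590 nm. Rose Bengal sodium is the reference fluorophore for equivalence.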
# [13] = qHTS assay to test for compound auto fluorescence at 590 nm (red) in HepG2 cell free culture (AID 720684)
# Summary of the method: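 Steps: dispense MEM/10% FBS medium, no cells; pin compound or DMSO vehicle; read red channel, Ex/Em 540/590 nm. Output given as Rose Bengal sodium equivalents.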
# [14] = qHTS assay to test for compound auto fluorescence at 460 nm (blue) in HepG2 cell free culture (AID 720685)
# Summary of the method: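 Compound (23 nL) or DMSO pinned into cell-free MEM with 10% FBS; blue fluorescence read at 405/460 nm excitation/emission, expressed as auto-fluorescence equivalency to triamterene.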
# [15] = qHTS assay to test for compound auto fluorescence at 535 nm (green) in HepG2 cell free culture (AID 720686)
# [16] = qHTS assay to test for compound auto fluorescence at 460 nm (blue) in HepG2 cells (AID 720687)
# Summary of the method: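 Blue-channel autofluorescence (Ex/Em 405/460 nm, triamterene-equivalent) was measured after 1 hr compound exposure at 37 C, 5% CO2. Cells were HepG2, plated overnight at 37 C in MEM plus 10% FBS.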
# [17] = target: Glucocorticoid receptor (Homo sapiens) (UniProt P04150); assay: qHTS assay to identify small molecule agonists of the glucocorticoid receptor (GR) signaling pathway (AID 720691; active = well fitted activation curve with a large enough effect in the signal ratio in the repeat runs, not every such curve was filed as active; inconclusive = weak or mixed curves, or effect the other way; inactive = no such curve, though single readings can be large or run the other way; the % refers to the signal ratio; note: potency is the fitted concentration of half-maximal effect); settings: GR-bla HeLa, beta-lactamase reporter ratio, 18 h; activation: at 62.4 µM (top of the series)
# Glucocorticoid receptor (Homo sapiens), sequence (P04150 whole entry, looked up): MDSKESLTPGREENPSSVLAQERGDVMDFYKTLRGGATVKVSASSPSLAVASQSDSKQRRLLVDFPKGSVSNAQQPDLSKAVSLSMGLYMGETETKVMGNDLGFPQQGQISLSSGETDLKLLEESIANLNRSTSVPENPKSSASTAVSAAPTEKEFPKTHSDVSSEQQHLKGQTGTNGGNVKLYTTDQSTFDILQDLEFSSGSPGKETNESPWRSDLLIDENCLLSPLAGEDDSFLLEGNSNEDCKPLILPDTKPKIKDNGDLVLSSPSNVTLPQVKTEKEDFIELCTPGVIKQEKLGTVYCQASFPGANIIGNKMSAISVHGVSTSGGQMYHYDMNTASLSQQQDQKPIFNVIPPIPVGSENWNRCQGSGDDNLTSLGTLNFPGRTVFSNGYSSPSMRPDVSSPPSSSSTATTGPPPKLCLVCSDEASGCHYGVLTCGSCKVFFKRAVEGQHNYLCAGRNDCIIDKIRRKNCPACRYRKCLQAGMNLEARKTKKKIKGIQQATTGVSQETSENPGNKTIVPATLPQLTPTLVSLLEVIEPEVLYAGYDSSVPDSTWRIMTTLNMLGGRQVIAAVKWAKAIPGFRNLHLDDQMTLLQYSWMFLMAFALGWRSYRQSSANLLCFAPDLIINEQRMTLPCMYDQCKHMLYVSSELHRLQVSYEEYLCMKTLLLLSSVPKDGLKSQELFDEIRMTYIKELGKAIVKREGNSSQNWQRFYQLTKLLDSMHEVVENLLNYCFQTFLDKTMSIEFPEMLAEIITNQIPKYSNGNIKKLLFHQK
# Summary of the method: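 Agonist mode in a HeLa line carrying a GRE-controlled beta-lactamase reporter. Compounds act for 18 h at 37 C before a 2 h room-temperature FRET substrate step and fluorescence reading.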
# [18] = qHTS assay to test for compound auto fluorescence at 590 nm (red) in HepG2 cells (AID 720674)
# Summary of the method: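 We screened compounds on adherent HepG2 cells, incubating them for an hour at 37 C in 5% CO2 before reading emission at 590 nm under 540 nm excitation; values reflect equivalence to Rose Bengal sodium fluorescence.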
# [19] = target: Glucocorticoid receptor (Homo sapiens) (UniProt P04150); assay: qHTS assay to identify small molecule antagonists of the glucocorticoid receptor (GR) signaling pathway (AID 720692; active = well fitted inhibition curve with a large enough effect in the signal ratio in the repeat runs, not every such curve was filed as active; inconclusive = weak or mixed curves, or effect the other way; inactive = no such curve, though single readings can be large or run the other way; the % refers to the signal ratio)
# Summary of the method: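 Cells plated, rested 4 h at 37 C/5% CO2; compounds in DMSO pin-transferred; dexamethasone added to 5 nM final; 18 h at 37 C; B/G FRET substrate added, 2 h room temperature; fluorescence measured.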
SMILES,Potency [1],Potency [2],Potency [3],Potency [4],Potency [5],Potency [6],Potency [7],Potency [8],Potency [9],Potency [10],Potency [11],Potency [12],Potency [13],outcome [14],Potency [15],outcome [16],Potency [17],Potency [18],Potency [19]
O=C(OCc1ccccc1)c1cccnc1,inactive,inactive,inactive,inactive,23.7 µM (active),inactive,inactive,inactive,inactive,inactive,inactive,inactive,inactive,inactive,inactive,inactive,inactive,–,–
COc1ccc2c(c1)OC(C)(C)C(c1ccccc1)C2c1ccc(OCCN2CCCC2)cc1 (stereo not given),inactive,29.8 µM (active),26.6 µM (active),inactive,–,inactive,inactive,inactive,inactive,inactive,inactive,inactive,inactive,inactive,inactive,inactive,–,inactive,–
COc1ccc2c(c1)N(C[C@H](C)CN(C)C)c1ccccc1S2,inactive,inactive,inactive,inactive,–,inactive,inactive,inactive,inactive,inactive,inactive,inactive,inactive,inactive,inactive,inactive,inactive,inactive,–
C=C(NC(=O)C(=C)NC(=O)c1csc(C2=N[C@@H]3c4csc(n4)[C@H]4NC(=O)c5csc(n5)[C@H]([C@](C)(O)[C@@H](C)O)NC(=O)[C@H]5CSC(=N5)C(=CC)NC(=O)C([C@@H](C)O)NC(=O)c5csc(n5)[C@]3(CC2)NC(=O)[C@H](C)NC(=O)C(=C)NC(=O)[C@H](C)NC(=O)C([C@@H](C)CC)NC2C=Cc3c([C@H](C)O)cc(nc3C2O)C(=O)O[C@@H]4C)n1)C(N)=O (stereo not given in full),11.4 µM (active),inactive,inactive,inactive,–,inactive,inactive,inactive,inactive,inactive,inactive,inactive,inactive,inactive,inactive,inactive,–,inactive,–
CCN(CC)CCOc1ccc2nc(N(C)C)sc2c1,inactive,inactive,inactive,inactive,–,inactive,inactive,inactive,inactive,inactive,inactive,inactive,inactive,inactive,inactive,inactive,–,inactive,–
CC(C)N1CCN(c2ccc(OC[C@H]3CO[C@](Cn4cncn4)(c4ccc(Cl)cc4Cl)O3)cc2)CC1,inactive,11.4 µM (active),inactive,inactive,–,inactive,inactive,inactive,inactive,inactive,inactive,inactive,inactive,inactive,inactive,–,–,inactive,–
CC(C)(C)C1(O)CCN2CC3c4ccccc4CCc4cccc(c43)C2C1 (stereo not given),inactive,13.3 µM (active),inactive,inactive,–,inactive,inactive,inactive,inactive,inactive,inactive,inactive,inactive,inactive,inactive,inactive,inactive,inactive,–
CC(C)(C)NCC(O)CSc1nc(-c2ccc(C(N)=O)s2)cs1 (stereo not given),inactive,inactive,inactive,inactive,13.3 µM (active),inactive,inactive,inactive,inactive,inactive,inactive,inactive,inactive,inactive,inactive,inactive,inactive,–,inactive
CN(C)CCOc1ccccc1Cc1ccccc1 (tested in a mixture with another compound),inactive,inactive,inactive,inactive,–,inactive,inactive,inactive,inactive,inactive,inactive,inactive,inactive,inactive,inactive,inactive,–,inactive,–
CN(C)CCCN1c2ccccc2C(C)(C)c2ccccc21,inactive,inactive,inactive,inactive,–,inactive,inactive,inactive,inactive,inactive,inactive,inactive,inactive,inactive,inactive,inactive,inactive,inactive,–
C[C@]12CC[C@@H]3c4ccc(O)cc4CC[C@H]3[C@@H]1CC[C@@H]2OP(=O)(O)O,inactive,inactive,inactive,inactive,–,inactive,inactive,inactive,inactive,inactive,inactive,inactive,inactive,inactive,inactive,inactive,–,inactive,–
CC(C)CCC[C@@H](C)[C@H]1CC(=O)C2=C3CC[C@H]4C[C@@H](O)CC[C@]4(C)[C@H]3CC[C@@]21C,inactive,inactive,inactive,inactive,–,inactive,inactive,inactive,inactive,inactive,inactive,inactive,inactive,inactive,inactive,inactive,inactive,inactive,–
CC(=O)O[C@]1(C(C)=O)CC[C@H]2[C@@H]3CCC4=CC(=O)CC[C@]4(C)[C@@]3(F)[C@@H](O)C[C@@]21C,inactive,inactive,inactive,inactive,inactive,inactive,inactive,inactive,inactive,inactive,inactive,inactive,inactive,inactive,inactive,inactive,0.0379 µM (active),–,–
C[C@@H]1C[C@H]2C3C[C@H](F)C4=CC(=O)C=CC4(C)[C@@]3(F)[C@@H](O)CC2(C)[C@@]1(O)C(=O)COC(=O)C(C)(C)C (stereo not given in full),inactive,inactive,inactive,inactive,–,inactive,inactive,inactive,inactive,inactive,inactive,inactive,inactive,inactive,inactive,inactive,0.0067 µM [inconclusive] (active),inactive,–
CC1(C)S[C@@H]2[C@H](NC(=O)C(N)c3ccccc3)C(=O)N2[C@H]1C(=O)OC1OC(=O)c2ccccc21 (stereo not given in full),inactive,inactive,inactive,inactive,–,inactive,inactive,inactive,inactive,inactive,inactive,inactive,inactive,inactive,inactive,inactive,–,inactive,–
CN1CCc2c(c3ccccc3n2Cc2ccccc2)C1,inactive,inactive,inactive,inactive,–,inactive,inactive,inactive,inactive,inactive,inactive,inactive,inactive,inactive,inactive,inactive,–,inactive,–
c1ccc2c(c1)Sc1ccccc1N2CCN1CCCC1,inactive,inactive,inactive,inactive,–,inactive,inactive,inactive,inactive,inactive,inactive,inactive,inactive,inactive,inactive,inactive,inactive,inactive,–
O=C(NOC[C@H](O)CO)c1ccc(F)c(F)c1Nc1ccc(I)cc1F,inactive,inactive,inactive,inactive,–,inactive,inactive,inactive,inactive,inactive,inactive,inactive,inactive,inactive,inactive,inactive,–,inactive,–
S=C1SCN(Cc2ccccc2)CN1Cc1ccccc1,inactive,inactive,inactive,inactive,–,inactive,inactive,inactive,inactive,inactive,inactive,inactive,inactive,inactive,inactive,–,–,inactive,–
OC1OC[C@@H](O)[C@H](O)[C@@H]1O (stereo not given in full),inactive,inactive,inactive,inactive,–,inactive,inactive,inactive,inactive,inactive,inactive,inactive,inactive,inactive,inactive,inactive,–,inactive,–
CC(C)NCC(O)COc1ccccc1-n1cccc1 (stereo not given),inactive,inactive,inactive,inactive,–,inactive,inactive,inactive,inactive,inactive,inactive,inactive,inactive,inactive,inactive,inactive,inactive,inactive,–
CCCCCCCCCCCC(=O)N(CCO)CCO,inactive,inactive,inactive,inactive,–,inactive,inactive,inactive,inactive,inactive,inactive,inactive,inactive,inactive,inactive,inactive,inactive,inactive,–
CC#CCC(C)[C@H](O)/C=C/[C@@H]1[C@H]2c3cccc(CCCC(=O)O)c3O[C@H]2C[C@H]1O (stereo not given in full),inactive,inactive,inactive,inactive,–,inactive,inactive,inactive,inactive,inactive,inactive,inactive,inactive,inactive,inactive,inactive,inactive,inactive,–
CC(CC(c1ccccc1)c1ccccc1)NC(C)(C)C (stereo not given),inactive,inactive,inactive,inactive,–,inactive,inactive,inactive,inactive,inactive,inactive,inactive,inactive,inactive,inactive,inactive,–,inactive,–
COc1ccc(C[C@H](N)C(=O)N[C@H]2[C@@H](O)[C@H](n3cnc4c(N(C)C)ncnc43)O[C@@H]2CO)cc1,1.06 µM (active),5.96 µM (active),2.66 µM (active),inactive,–,inactive,inactive,inactive,inactive,inactive,inactive,inactive,inactive,inactive,inactive,inactive,–,inactive,–
CCCCCCCCCCCCCCCCCCCCCCO,inactive,inactive,inactive,inactive,inactive,inactive,inactive,inactive,inactive,inactive,inactive,inactive,–,inactive,inactive,inactive,inactive,–,inactive
CC(CN1c2ccccc2Sc2cccnc21)N(C)C (stereo not given),inactive,inactive,inactive,inactive,–,inactive,inactive,inactive,inactive,inactive,inactive,inactive,inactive,inactive,inactive,inactive,inactive,inactive,–
CCOC(=O)Oc1c(OC)cc(C(=O)O[C@@H]2C[C@@H]3CN4CCc5c([nH]c6cc(OC)ccc56)[C@H]4C[C@@H]3[C@H](C(=O)OC)[C@H]2OC)cc1OC,inactive,inactive,inactive,10.1 µM (active),–,inactive,inactive,inactive,inactive,inactive,inactive,inactive,inactive,inactive,inactive,–,–,inactive,–
